Source: ChEMBL document CHEMBL1201862, “PubChem BioAssay data set” (2004)
Among all 58,000 sequences or so, about 4,000 (6.9%) were called active. Cut-off read from the data, not from the text of the source: active = GI50 up to about 1.1 µM and inactive = higher. Not all results are given here. Entries with a potency or affinity are not part of this list.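 Five concentrations, 48 hours, 96-well plates. Here, GI50 denotes the concentration required for 50% inhibition of growth.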

test system: SF-295; assay: NCI tumour cell line growth inhibition, 48 h

| Substance | GI50 |
| --- | --- |
| mu-(1,7-nanodiamine-N,N')bis-(cis-aminedichloroplatimum (II)), CHEMBL2146215 | 14.3 µM |
| [Bis(aminomethyl)tetramethylenesilane]dichloropaltinum(II), CHEMBL2146205 | 27.7 µM |
| [Bis(aminomethyl)pentamethylenesilane]tetrachloropaltinum(IV), CHEMBL2146204 | 3.3 µM |
| [Bis(aminomethyl)dimethylsilane]tetrachloroplatinum(IV), CHEMBL2146190 | 4.39 µM |
| [Bis(aminomethyl)pentamethylenesilane]dichloropaltinum(II), CHEMBL2146202 | 2.65 µM |
| cis-Bis[[(trimethylsilyl)methyl]amino]tetrachloroplatinum(IV), CHEMBL2146191 | 13.7 µM |
| [Bis(aminomethyl)tetramethylenesilane]tetrachloropaltinum(IV), CHEMBL2146189 | 5.25 µM |
| [Bis(aminomethyl)ethylmethylsilane]tetrachloroplatinum(IV), CHEMBL2146192 | 3.17 µM |
| [Bis(aminomethyl)dimethylsilane]dichloroplatinum (II), CHEMBL2146201 | 11.9 µM |
| CISPLATIN, CHEMBL11359 | 0.912 µM |
| [Bis(aminomethyl)diethylsilane]tetrachloroplatinum(IV), CHEMBL2146203 | 3.37 µM |
